# Source: PubChem BioAssay (several laboratories)
# BJeLR viability: BJeLR cell viability loss; BJeLR (HRASV12) viability, CellTiter-Glo ATP luminescence, 48 h; inhibition, % (no concentration beside the values); 300,000 tested, 0.17% active; AID 1554; in the data active = inhibition above about 50%
# PrPC TRFRET: inhibitors of human cell surface prion protein PrPC; P04156; TR-FRET read-out; inhibition, % at 13.8 µM; 370,000 tested, 0.43% active; AID 720596; in the data active = inhibition above about 24%; also: 0% = median of the test wells and 100% = reference compound wells
# FBA Mtb inh: inhibitors of M. tuberculosis fructose-bisphosphate aldolase | inhibition, % at 1 µM | purified M. tuberculosis FBA, fluorescence read-out | P9WQA3 | 360,000 tested, 2.3% active; in the data active = inhibition above about 27%;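 also: 0% = vehicle and 100% = reference inhibitor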
# RecA splice inh: blocks M. tuberculosis RecA intein splicing. P9WHJ3. inhibition, % (concentration not given with the values). cell-free RecA intein splicing, fluorescence. 290,000 tested, 0.75% active; in the data active = inhibition above about 30%;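 also: 0% = vehicle wells and 100% = reference inhibitor control wells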
# Target sequence (P9WHJ3 whole entry, looked up, canonical isoform): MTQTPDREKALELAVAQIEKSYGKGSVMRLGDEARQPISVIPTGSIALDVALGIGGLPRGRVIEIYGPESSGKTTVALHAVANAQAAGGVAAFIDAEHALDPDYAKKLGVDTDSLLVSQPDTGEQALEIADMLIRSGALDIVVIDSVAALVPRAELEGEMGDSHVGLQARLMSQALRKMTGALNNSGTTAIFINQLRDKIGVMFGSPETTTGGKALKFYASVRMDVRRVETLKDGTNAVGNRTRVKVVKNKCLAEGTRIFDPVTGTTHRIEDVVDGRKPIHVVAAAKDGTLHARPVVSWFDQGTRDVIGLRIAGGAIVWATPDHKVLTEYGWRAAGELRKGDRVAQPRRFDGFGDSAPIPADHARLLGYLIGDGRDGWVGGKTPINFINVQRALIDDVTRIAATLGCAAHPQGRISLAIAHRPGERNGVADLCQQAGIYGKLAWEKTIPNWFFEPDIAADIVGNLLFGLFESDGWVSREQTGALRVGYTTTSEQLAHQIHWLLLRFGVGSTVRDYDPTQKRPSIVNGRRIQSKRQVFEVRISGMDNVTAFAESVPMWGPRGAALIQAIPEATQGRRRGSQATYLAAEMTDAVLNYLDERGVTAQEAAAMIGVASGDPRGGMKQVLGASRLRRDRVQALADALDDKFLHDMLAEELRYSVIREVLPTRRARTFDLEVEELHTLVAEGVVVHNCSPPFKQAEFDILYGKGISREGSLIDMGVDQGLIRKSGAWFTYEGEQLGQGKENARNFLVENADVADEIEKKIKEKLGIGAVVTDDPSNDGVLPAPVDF
# GDH-TPI counter: inhibits GDH-TPI coupling enzymes, artifact for Mtb FBA screen. GDH-TPI coupled enzyme counterscreen, NADH absorbance. inhibition, % at 4.8 µM. 360,000 tested, 1.2% active; in the data active = inhibition above about 30%;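 also: 0% = DMSO wells and 100% = wells lacking the enzyme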
# PrPC confirm: cell surface PrPC inhibition, TR-FRET confirmation; cell surface PrPC level; 1,500 tested, 65% active; shares compounds with PrPC TRFRET; inhibition, % at 13.8 µM; in the data active = inhibition above about 25%
# LD9 tox: LD9 cell cytotoxicity, PrPc inhibitor counter-screen; shares compounds with PrPC TRFRET; LD9 cells cytotoxicity, luminescence viability; inhibition, % at 13.8 µM; 1,500 tested, 29% active; AID 743201; in the data active = inhibition above about 9.5%
# * hit, by the source's call; . = no result given. Only some compounds are listed: those with a hit (about 4.2% of all), similar ones and a draw of the others.
SMILES,BJeLR viability,PrPC TRFRET,FBA Mtb inh,RecA splice inh,GDH-TPI counter,PrPC confirm,LD9 tox
CSc1ncccc1C(=O)Nc1nc(C(C)(C)C)cs1,3,27*,0,.,11,27*,-5
COC1=CC(=O)c2c(ccc3ncnc(N)c23)C1=O,.,61*,-2,.,13,84*,98*
Cc1cccc(C(O)c2ncc(-c3ccc(C(F)(F)F)cc3)[nH]2)c1C (stereo unspecified),.,26*,1,.,14,18,0
Cc1cc(C(=O)NNc2ccc(Cl)cc2)no1,-1,31*,-3,.,-9,33*,-2
N#Cc1ccc(C(=O)Nc2cc(S(=O)(=O)N3CCOCC3)ccc2N2CCOCC2)cc1,.,4,1,.,-7,.,.
CCOc1ccc(NCC(=O)N/N=C/C=C/c2ccccc2)cc1,-5,-2,-2,1,12,.,.
COc1c2c(cc3oc(=O)ccc13)OC(C)(C)C=C2,-1,0,24,-3,27,.,.
COc1cccc(/C=C2\SC(N3CCC(C)CC3)=NC2=O)c1OC,-7,-9,3,1,20,.,.
COc1cccc(C(NC(C)=O)c2ccc3cccnc3c2O)c1 (stereo unspecified),22,41*,3,.,5,33*,44*
CC(=O)C1(C(=O)NC2CCCC2)CC(c2ccccn2)=NO1 (stereo unspecified),.,3,.,.,.,.,.
NCc1ccc(OCCCN2CCC(C(O)(C3=CCCC3)c3ccccc3)CC2)cc1 (stereo unspecified),.,-8,.,.,.,.,.
COc1ccc(C)cc1CN1C(=O)c2ccccc2C1=O,7,28*,-2,4,-12,-4,-5
O=S1(=O)c2ccc(N3CC[C@H](O)C3)cc2O[C@H]2CCN1C2,.,-2,.,.,.,.,.
Cc1ccnc(NC(=O)Cc2ccc(-c3ccccc3)cc2)c1,10,35*,0,5,7,41*,8
Cc1cc(C(=O)c2cnc(/N=C/N(C)C)s2)cc(C)c1O,2,-15,-5,-6,19,.,.
COCCCNC(=O)CSc1nc2c(sc(=S)n2-c2cc(Cl)ccc2OC)c(=O)[nH]1,-4,-6,-1,0,29,.,.
CCCOC(=O)C1=C(C)NC2=C(C(=O)CC(C)(C)C2)C1c1ccc(N(C)C)cc1 (stereo unspecified),7,-2,2,1,12,.,.
COc1ccc(NS(=O)(=O)c2ccc(-c3cnc(C4CC4)o3)cc2)cc1OC,35,32*,2,4,1,21,23*
O=C(Nc1ccc(Cl)c(C(F)(F)F)c1)C1Cc2c(-c3ccc4c(c3)OCO4)ccnc2O1 (stereo unspecified),.,15,5,.,6,.,.
COc1cc(C(=O)N[C@@H](C)C(=O)N2CCC3(CC2)NCCc2[nH]cnc23)cc(OC)c1OC,4,25*,2,-1,-5,6,4
COC(=O)[C@H]1C[C@@]2(n3ccc4ccccc43)c3ccccc3N(S(=O)(=O)c3ccccc3)[C@H]2N1C(=O)CNC1CCCCC1,.,-2,.,.,.,.,.
CCN(CC)CCCNC(=O)c1cn(C(C)c2ccccc2)nn1 (stereo unspecified),.,-6,.,.,.,.,.
CCN1C(=O)C2(C(C(=O)c3cc4ccccc4o3)=C(O)C(=O)N2CCCN2CCOCC2)c2ccccc21 (stereo unspecified),-6,72*,2,-8,7,99*,-8
N#Cc1ccccc1NC(=O)CSc1nnc(-c2ccc(F)cc2)n1-c1ccccc1,-3,38*,0,4,7,29*,2
Cc1nnc(SCC(=O)Nc2cc(C(N)=O)cc(C(N)=O)c2)n1-c1ccccc1,-2,45*,-1,0,3,29*,-6
SMILES,BJeLR viability,PrPC TRFRET,FBA Mtb inh,RecA splice inh,GDH-TPI counter,PrPC confirm,LD9 tox
Cc1cccc(-n2c(-c3ccco3)n[nH]c2=S)c1,-6,31*,3,-2,5,33*,-3
C=CCNC(=O)c1onc(CSc2ccc(OC)cc2)c1C(=O)O,-7,37*,0,-1,6,5,-6
C[C@H](O)[C@@H]1CN2CCc3c([nH]c4c(-c5ccc6c(c5)OCO6)cccc34)[C@@H]2C[C@@H]1N(C)C(=O)Nc1ccccc1,.,-11,.,.,.,.,.
CNC(=O)c1cc(Oc2ccc(NC(=O)Nc3ccc(Cl)c(C(F)(F)F)c3)cc2)ccn1,.,27*,0,.,-8,17,6
CNC(=O)[C@@H](NC(=O)[C@H](CC(C)C)[C@H](O)C(=O)NO)C(C)(C)C,.,61*,.,.,.,65*,-3
CCc1cccc(NC(=O)c2cc(S(=O)(=O)N(C)C)ccc2N2CCCC2)c1,-9,30*,-1,0,13,36*,-4
Cc1ccc2nc(-c3ccc(NC(=S)NCCC(C)C)cc3)sc2c1,-2,0,27,-4,21,.,.
CN(Cc1cc(Cl)cc(Cl)c1)[C@H]1C[C@H]2c3[nH]c4ccccc4c3CCN2C(=O)[C@H]1CO,.,-4,0,.,-13,.,.
O=C(Nc1ccc2c(c1)OCO2)NC1CCCCN(Cc2cccc(Cl)c2)C1=O (stereo unspecified),.,-1,.,.,.,.,.
O=C(Nc1ccc2c(c1)OCO2)c1ccc(Br)c(S(=O)(=O)N2CCCC2)c1,-3,25*,2,6,2,21,7
Oc1ccc2ccc3[nH]cnc3c2c1,0,32*,0,-3,0,6,-7
CCCCC(=O)NC(c1ccccc1)c1ccc2cccnc2c1O (stereo unspecified),25,29*,-1,.,4,27*,19*
O=C(NC1CCCCN(Cc2cccc(Cl)c2)C1=O)c1cccc(C(F)(F)F)c1 (stereo unspecified),.,3,.,.,.,.,.
CCCNC(=O)c1c(N)n(-c2ccc3c(c2)OCO3)c2nc3ccccc3nc12,9,-3,-2,1,6,.,.
Cc1cc(C)cc(Cn2c3ccc(NC(=S)NC4CCCCC4)cc3c(=O)n2C)c1,.,3,17,.,4,.,.
Cc1ccc2c(c1)c1c(n2CC(O)CNC(C)(C)C)CCCC1 (stereo unspecified),.,1,5,.,4,.,.
NS(=O)(=O)c1ccc(NC(=O)CSc2ncccn2)cc1,7,5,-2,-1,-6,.,.
O=C1OCC2=C1C(c1ccc3c(c1)OCO3)c1cc3c(cc1O2)OCO3 (stereo unspecified),.,5,-2,.,-5,.,.
COc1ccc(NC(=O)c2c(N)no[n+]2[O-])cc1,-4,26*,-2,0,20,25*,-7
